Shown are actives, neighbours in structure and some others; about 21% of the full set was active somewhere.
Shiga toxin inh – inhibitors of Shiga toxin in Vero cells; Vero cells, Shiga toxin protein synthesis inhibition reporter; AID 2315; 290,000 compounds, 9.2% hits; inhibition, % at 38.7 µM; in the data active means inhibition mostly above about 28%, no sharp cut-off; inactive means mostly below about 43%; further: 0% is about no effect
Pf growth 96h – inhibits malaria parasite growth, 96 h; P. falciparum luciferase reporter growth, 96 h; Potency, µM (titrated, usually from 28.7 µM), for inactives: at the highest dose activity change, negative = inhibition, most hits filed as inhibitors; 320,000 compounds, 6.9% hits; AID 504834; active means well fitted inhibition curve with a large enough effect; inconclusive means small, poorly fitted or top-dose-only effect, or another doubt; inactive means no such curve, though single readings can be large or run the other way; further: potency means the concentration at half of the fitted maximal effect; on the % scale 0 is the no-effect control and ±100 the full control effect
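Luminescence readout: decreased luciferase signal marks inhibited growth of reporter-expressing P. falciparum in infected red cells (2% hematocrit, 0.05% parasitemia final), exposed to compound two generations (96 h, 37 C, 5% CO2).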
Pf growth 48h – inhibits P. falciparum growth in the first generation, 48 h. Potency, µM (series often up to 28.7 µM), for the others: top-dose activity change, negative = inhibition, most hits filed as inhibitors. 310,000 compounds, 5.9% hits. P. falciparum luciferase growth in erythrocytes, 48 h; active means well fitted inhibition curve with a large enough effect; inconclusive means small, poorly fitted or top-dose-only effect, or another doubt; inactive means no such curve, though single readings can be large or run the other way; further: potency means the concentration at half of the fitted maximal effect; on the % scale 0 is the no-effect control and ±100 the full control effect
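Read-out is firefly luciferase luminescence from an integrated reporter in P. falciparum, so falling signal marks reduced parasite growth. Infected erythrocytes were at 2% hematocrit and 0.1% parasitemia (final) in Albumax-supplemented RPMI 1640.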
CHX counter – counter-screen for Shiga toxin inhibitors: cycloheximide protein synthesis inhibition | cell reporter, cycloheximide protein synthesis inhibition counterscreen | max response, % | 300,000 compounds, 12% hits | AID 2314; in the data active means max response mostly above about 13%, no sharp cut-off; inactive means mostly below about 14%; further: read at 38.3 µM for the half of the compounds with a filed dose; 0% is about no effect
NS1 function inh – influenza NS1 inhibition; Potency, µM (highest dose often 46.1 µM), for inactives: at the top dose activity, positive = more growth; 270,000 compounds, 0.4% hits; further: potency means the concentration at half of the fitted maximal effect; actives are rising curves; nearly all actives have a fitted effect of over 50% in size
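Compounds were scored for reversing the slow growth caused by influenza A NS1 in S. cerevisiae, measured by optical density at 600 nm. Assay medium contained 2% galactose at pH 6.0; NS1-free yeast of the same strain were the positive control.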
NS1 inh valid – validation of influenza NS1 protein function inhibitors | shares compounds with NS1 function inh | AID 492980 | activity change, negative = inhibition, % at 32.9 µM | influenza NS1 function cell assay, 15-point titration | 1,400 tested, under 10 active; further: 0% is about no effect
PR8 titer – influenza virus titer reduction, NS1 project; shares compounds with NS1 function inh; MDCK infected influenza A/PR/8/34, virus titer TCID50; active compounds read low; virus titer (log TCID50), log10 TCID50 at 5 µM; 95 compounds, 30% hits; call rule not given here
* marks the source's active call; other numbers are inactive results. Unless noted, the call rests on the fitted dose curve.

How did COc1cc(NC(=O)CSc2nc3ccccc3n2-c2ccccc2)c(C)cc1[N+](=O)[O-] do in these assays?
Shiga toxin inh: -4; Pf growth 96h: inconclusive; Pf growth 48h: 12µM*; CHX counter: -2; NS1 function inh: 22µM*; NS1 inh valid: -4; PR8 titer: 7.7

How did COc1cccc(NC(=S)N2CCc3cc(OC)c(OC)cc3C2COc2ccc3c(C)cc(=O)oc3c2)c1 (configuration not stated) do in these assays?
Shiga toxin inh: 6; Pf growth 96h: inconclusive; Pf growth 48h: 5.2µM*; CHX counter: 4; NS1 function inh: 8.9µM*; NS1 inh valid: 18

What do the screens show for `CCC(C)C(NC(=O)c1ccccc1NC(=O)c1ccco1)C(=O)NC1CCCCC1` (configuration not stated)?
Shiga toxin inh: 13; Pf growth 96h: 310%; Pf growth 48h: 9.3µM*; CHX counter: -4; NS1 function inh: 4.5µM*; NS1 inh valid: 1

How did CN(Cc1cccc(F)c1)C(=O)c1ccc(S(=O)(=O)C(F)F)cc1 do in these assays?
Shiga toxin inh: 10; Pf growth 96h: -19%; Pf growth 48h: 10%; CHX counter: 0; NS1 function inh: 2.8µM*; NS1 inh valid: 0

What do the screens show for `CCOc1ccc(CCNC(=O)COC(=O)COc2ccc(C(=O)CC)cc2)cc1OCC`?
Pf growth 96h: 5%; Pf growth 48h: inconclusive

How did CSc1nc(-c2ccco2)nn1S(=O)(=O)c1ccc(C)cc1 do in these assays?
Shiga toxin inh: 29; Pf growth 96h: inconclusive; Pf growth 48h: -5%; CHX counter: -2; NS1 function inh: -28%

How did O=c1cc(O)c2sc(Nc3ccc(F)cc3)nc2[nH]1 do in these assays?
Shiga toxin inh: -15; Pf growth 96h: 113%; Pf growth 48h: inconclusive; CHX counter: -2; NS1 function inh: 13µM*; NS1 inh valid: 1

How did O=C(Cn1cnc2ccccc2c1=O)N1CCOCC1 do in these assays?
Shiga toxin inh: 2; Pf growth 96h: 17%; Pf growth 48h: 4%; CHX counter: 3; NS1 function inh: 0%

How did Cc1ccc(OCc2cc(C(=O)NC(C)Cc3cnccn3)no2)cc1C (configuration not stated) do in these assays?
Shiga toxin inh: 8; Pf growth 96h: -5%; Pf growth 48h: -16%; CHX counter: 13; NS1 function inh: -27%

What do the screens show for `Cc1nc2ccccc2c(=O)n1NC(=O)c1ccc([N+](=O)[O-])cc1`?
Shiga toxin inh: -21; Pf growth 96h: -28%; Pf growth 48h: 18%; CHX counter: -3

Results for COCCCNC(=O)CN(CCc1ccccc1)S(=O)(=O)c1ccc(C)cc1 ?
Shiga toxin inh: 1; Pf growth 96h: inconclusive; Pf growth 48h: inconclusive; CHX counter: -4

What do the screens show for `CCOC(=O)C1=C(CSc2nc(-c3ccccc3)ccc2C#N)OC(N)=C(C#N)C1c1cccnc1` (configuration not stated)?
Shiga toxin inh: 92*; Pf growth 96h: inconclusive; CHX counter: 42*; NS1 function inh: 10µM*; NS1 inh valid: 1

How did Cn1cccc1Cc1nnc(SCC(=O)Nc2ccccc2)n1-c1ccc(F)cc1 do in these assays?
Shiga toxin inh: 2; Pf growth 96h: -2%; Pf growth 48h: inconclusive; CHX counter: 3; NS1 function inh: -6%

What do the screens show for `O=C(O)CCC(=O)N1CCc2cc(S(=O)(=O)NC3CCCc4ccccc43)ccc21` (configuration not stated)?
Shiga toxin inh: 36; Pf growth 96h: inconclusive; Pf growth 48h: inconclusive; CHX counter: 6; NS1 function inh: 3.5µM*; NS1 inh valid: 20

How did CC(=O)NNc1nc(-c2ccc(NC(C)=O)cc2)cs1 do in these assays?
Shiga toxin inh: 11; Pf growth 96h: -12%; Pf growth 48h: 30%; CHX counter: 3; NS1 function inh: inconclusive

Results for CC(=O)C1CCC2C3CCC4=CC(=O)CC[C@]4(C)[C@@]3(F)C(O)C[C@]12C (some centres not stated) ?
Shiga toxin inh: 12; Pf growth 96h: inconclusive; Pf growth 48h: inconclusive; CHX counter: -3; NS1 function inh: -5%

How did O=C(CN1CCCCCC1=O)OCc1ncc(-c2ccccc2)o1 do in these assays?
Shiga toxin inh: 29; Pf growth 96h: 6%; Pf growth 48h: 13%; CHX counter: 41; NS1 function inh: 0.45µM*; NS1 inh valid: 0; PR8 titer: 8.5

Results for CCN(CC)Cc1ccccc1Sc1ccccc1 ?
Shiga toxin inh: 6; Pf growth 96h: -28%; Pf growth 48h: -2%; CHX counter: -5; NS1 function inh: -12%

Results for COc1cc(O)c(C(CC(=O)N2CCOCC2)c2ccc(N(C)C)cc2)c(OC)c1 (configuration not stated) ?
Shiga toxin inh: -5; Pf growth 96h: 79%; Pf growth 48h: inconclusive; CHX counter: -5; NS1 function inh: -17%

What do the screens show for `Cc1cc(C)c(OCCN2C(=O)NC(C)(C)C2=O)c(Cl)c1`?
Shiga toxin inh: 19; Pf growth 96h: inconclusive; CHX counter: 18; NS1 function inh: inconclusive; NS1 inh valid: -32

Results for N#Cc1nc(-c2ccco2)oc1NCCCN1CCOCC1 ?
Shiga toxin inh: 47; Pf growth 96h: 49%; CHX counter: -1; NS1 function inh: 2.5µM*; NS1 inh valid: 20

What do the screens show for `CN(C)S(=O)(=O)c1ccc(NC(=O)CSc2nc3ccccc3n2-c2ccccc2)cc1`?
Shiga toxin inh: -6; Pf growth 96h: 2.3µM*; Pf growth 48h: 5.9µM*; CHX counter: -3; NS1 function inh: 10µM*; NS1 inh valid: 5

How did CCOC(=O)N1CCC(NC(=O)c2ccccc2C(=O)O)CC1 do in these assays?
Shiga toxin inh: -4; Pf growth 96h: 0%; Pf growth 48h: 5.9µM*; CHX counter: -2; NS1 function inh: inconclusive; NS1 inh valid: -3

What do the screens show for `O=C(OCn1nnc2ccccc2c1=O)c1ccc2ccccc2n1`?
Shiga toxin inh: -11; Pf growth 96h: -20%; Pf growth 48h: 5%; CHX counter: -1; NS1 function inh: 16µM*; NS1 inh valid: -17

What do the screens show for `CCOc1ccc(NC2=C(Cl)C(=O)N(Cc3ccccc3)C2=O)cc1`?
Shiga toxin inh: -9; Pf growth 96h: inconclusive; Pf growth 48h: inconclusive; CHX counter: -2; NS1 function inh: 9%

Screening data (PubChem BioAssay)
